# Active and inactive are the calls of the source. The calls were made as follows: active = hit-call score of the fitted dose curve at least 0.9, where 1 is the maximum; inactive = score below 0.9.
# Assays:
# [1] = ATG_GLI_CIS: Attagene CIS-FACTORIAL HepG2 Assay for human Zinc Finger Protein GLI1 (AID 2282945); details: HepG2, Attagene cis-factorial reporter mRNA, GLI element; actives raise or lower the signal
# Outline: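 Transiently transfected HepG2 cells report endogenous transcription factor activity via cis-element-driven reporter units. After 24 h compound exposure, reporter mRNA was measured by RT-PCR with capillary electrophoresis; bidirectional fitting against DMSO baseline.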
# [2] = ATG_GRE_CIS: Attagene CIS-FACTORIAL HepG2 Assay for human Glucocorticoid Response Elements (GRE) (AID 2282947); details: HepG2 GRE cis-reporter, Attagene multiplex mRNA; actives raise or lower the signal
# Outline: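 Read-out: fluorescent reporter-transcript fragments separated by capillary electrophoresis after RT-PCR. Transiently transfected HepG2 cells carrying cis-element-driven reporter units were dosed for 24 h; gain or loss of signal fitted against DMSO control.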
# [3] = ATG_ISRE_CIS: Attagene CIS-FACTORIAL HepG2 Assay for human Interferon Regulatory Factor 1 (IRF1) binding to an Interferon-Stimulated Response Element (ISRE) (AID 2282948); details: HepG2 ISRE cis-reporter (Attagene), mRNA transcription readout; actives raise or lower the signal
# Outline: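 Uses HepG2 liver cells transfected with cis-regulated reporters and measures mRNA 24 h post-dosing through RT-PCR, primer-extension labelling and capillary electrophoresis, with DMSO as negative control.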
# [4] = ATG_M_32_CIS: Attagene CIS-FACTORIAL HepG2 Assay for M32 Transcription Factor (Internal Marker) (AID 2282949); details: HepG2 Attagene cis-factorial M32 reporter, mRNA; actives raise or lower the signal;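 also: background control marker of the multiplexed CIS panel rather than a real target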
# Outline: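 Transient MRTU transfection of HepG2; 24 h compound treatment; TriZol RNA, oligo(dT) RT, reporter PCR, 6-FAM primer extension, HpaI cut, CE. Gain/loss of signal vs DMSO.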
# [5] = ATG_M_06_CIS: Attagene CIS-FACTORIAL HepG2 Assay for M06 Transcription Factor (Internal Marker) (AID 2282950); details: HepG2 Attagene CIS-FACTORIAL M06 internal marker reporter; actives raise or lower the signal
# Outline: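 Steps: transfect HepG2 with multiplexed cis-element reporter constructs; dose chemical 24 h; extract RNA with DNase treatment; reverse-transcribe, PCR-amplify, 6-FAM label, HpaI digest; separate fragments by capillary electrophoresis. Activity fitted both directions versus DMSO.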
# [6] = target: Hypoxia-inducible factor 1-alpha (Homo sapiens) (UniProt Q16665); experiment: ATG_HIF1a_CIS: Attagene CIS-FACTORIAL HepG2 Assay for human Hypoxia Inducible Factor 1 (HIF1A) (AID 2282951); details: HepG2 Attagene cis-factorial HIF1a reporter transcription; actives raise or lower the signal
# Hypoxia-inducible factor 1-alpha (Homo sapiens), sequence (Q16665 whole entry, looked up, the tested form may be a part): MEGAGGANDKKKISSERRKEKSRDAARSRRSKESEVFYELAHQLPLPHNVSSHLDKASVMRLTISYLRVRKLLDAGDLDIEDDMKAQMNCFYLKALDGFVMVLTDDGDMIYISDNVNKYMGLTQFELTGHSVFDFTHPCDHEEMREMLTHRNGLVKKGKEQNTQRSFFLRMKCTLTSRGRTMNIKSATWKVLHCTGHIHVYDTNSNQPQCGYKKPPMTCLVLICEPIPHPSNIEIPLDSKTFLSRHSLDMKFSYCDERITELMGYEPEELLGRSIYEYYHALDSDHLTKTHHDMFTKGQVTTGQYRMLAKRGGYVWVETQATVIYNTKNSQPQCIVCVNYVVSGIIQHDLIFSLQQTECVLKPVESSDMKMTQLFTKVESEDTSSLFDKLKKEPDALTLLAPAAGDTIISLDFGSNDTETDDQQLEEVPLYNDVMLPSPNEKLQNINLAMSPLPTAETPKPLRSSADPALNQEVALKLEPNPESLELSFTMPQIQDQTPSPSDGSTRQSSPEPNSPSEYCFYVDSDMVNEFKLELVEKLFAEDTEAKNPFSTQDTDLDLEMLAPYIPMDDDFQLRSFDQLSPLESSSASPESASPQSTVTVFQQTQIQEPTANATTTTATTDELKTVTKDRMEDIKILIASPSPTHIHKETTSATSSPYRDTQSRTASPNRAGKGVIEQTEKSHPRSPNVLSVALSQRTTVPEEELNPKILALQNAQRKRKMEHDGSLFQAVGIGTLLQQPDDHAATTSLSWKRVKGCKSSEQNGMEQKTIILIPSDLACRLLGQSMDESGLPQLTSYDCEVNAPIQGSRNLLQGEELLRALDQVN
# Outline: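 Transient MRTU transfection of human HepG2 liver cells, 24 h compound treatment, then total RNA isolation, oligo(dT) reverse transcription, PCR amplification, fluorescent labelling and capillary electrophoresis of reporter fragments. Gain or loss relative to DMSO.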
# [7] = target: Hepatocyte nuclear factor 6 (Homo sapiens) (UniProt Q9UBC0); experiment: ATG_HNF6_CIS: Attagene CIS-FACTORIAL HepG2 Assay for human Hepatocyte Nuclear Factor 6 (HNF6) (AID 2282952); details: HepG2 Attagene cis-factorial HNF6 reporter transcription; actives raise or lower the signal
# Hepatocyte nuclear factor 6 (Homo sapiens), sequence (Q9UBC0 whole entry, looked up): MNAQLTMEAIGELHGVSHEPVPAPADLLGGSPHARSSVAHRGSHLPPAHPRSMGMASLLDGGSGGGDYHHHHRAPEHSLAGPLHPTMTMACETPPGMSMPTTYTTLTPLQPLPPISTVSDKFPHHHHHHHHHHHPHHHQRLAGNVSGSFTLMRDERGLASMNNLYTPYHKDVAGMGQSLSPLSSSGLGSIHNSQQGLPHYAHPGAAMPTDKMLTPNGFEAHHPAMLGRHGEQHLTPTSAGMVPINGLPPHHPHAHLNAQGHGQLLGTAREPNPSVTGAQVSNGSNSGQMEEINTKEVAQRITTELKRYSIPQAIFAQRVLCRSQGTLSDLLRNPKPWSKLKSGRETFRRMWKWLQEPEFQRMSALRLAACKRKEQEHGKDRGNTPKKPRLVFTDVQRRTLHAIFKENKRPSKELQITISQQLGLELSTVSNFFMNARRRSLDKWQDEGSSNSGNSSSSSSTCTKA
# Outline: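 Activity values derive from bidirectional fitting against DMSO of reporter mRNA levels, measured by capillary electrophoresis of labelled RT-PCR products from HepG2 cells exposed 24 h.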
# [8] = target: Heat shock factor protein 1 (Homo sapiens) (UniProt Q00613); experiment: ATG_HSE_CIS: Attagene CIS-FACTORIAL HepG2 Assay for human Heat Shock Transcription Factor 1 (HSE) (AID 2282953); details: HepG2 HSE cis-reporter, Attagene RNA transcription; actives raise or lower the signal
# Heat shock factor protein 1 (Homo sapiens), sequence (Q00613 whole entry, looked up, the tested form may be a part): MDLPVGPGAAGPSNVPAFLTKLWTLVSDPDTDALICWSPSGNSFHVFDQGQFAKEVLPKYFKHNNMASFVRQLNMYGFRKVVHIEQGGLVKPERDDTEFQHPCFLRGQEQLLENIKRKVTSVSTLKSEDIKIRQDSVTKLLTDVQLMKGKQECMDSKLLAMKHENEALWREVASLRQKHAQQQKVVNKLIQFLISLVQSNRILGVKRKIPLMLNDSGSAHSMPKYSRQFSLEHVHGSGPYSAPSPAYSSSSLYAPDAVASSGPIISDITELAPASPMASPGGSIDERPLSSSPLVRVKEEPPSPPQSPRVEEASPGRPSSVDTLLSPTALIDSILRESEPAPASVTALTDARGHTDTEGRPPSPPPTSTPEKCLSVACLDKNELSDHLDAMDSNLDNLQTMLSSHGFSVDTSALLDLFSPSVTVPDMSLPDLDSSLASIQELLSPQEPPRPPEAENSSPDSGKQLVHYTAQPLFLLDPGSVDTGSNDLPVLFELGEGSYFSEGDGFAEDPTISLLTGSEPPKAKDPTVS
# Outline: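 Cells were transfected with cis-element-driven reporter constructs, dosed for 24 h, then total RNA was reverse-transcribed and reporter cDNA amplified, FAM-labelled and digested with HpaI. Fragments were resolved by capillary electrophoresis; gain or loss was fitted against DMSO.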
# [9] = ATG_MRE_CIS: Attagene CIS-FACTORIAL HepG2 Assay for human Metal Responsive Element (MRE) (AID 2282954); details: HepG2 MRE cis-reporter transcription, Attagene multiplex; actives raise or lower the signal
# Outline: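 RT-PCR/capillary electrophoresis readout of reporter mRNA, 24 h post-dosing, in HepG2 cells transfected with multiplexed cis-regulated reporter constructs. Gain or loss of signal fitted bidirectionally against DMSO baseline.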
# [10] = ATG_PBREM_CIS: Attagene CIS-FACTORIAL HepG2 Assay for human Phenobarbital-responsive Enhancer Module (PBREM) (AID 2282955); details: HepG2 PBREM cis-reporter, Attagene multiplexed transcription; actives raise or lower the signal
# Outline: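 Endogenous transcription factors in human liver HepG2 cells drive a PBREM cis-element reporter, whose transcript level after 24 h treatment is quantified by RT-PCR with capillary electrophoresis; activity fitted in both directions against DMSO.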
# [11] = target: Paired box protein Pax-6 (Homo sapiens) (UniProt P26367); experiment: ATG_Pax6_CIS: Attagene CIS-FACTORIAL HepG2 Assay for human Paired Box 6 (PAX6) (AID 2282956); details: HepG2 CIS-FACTORIAL PAX6 reporter transcription, RNA readout; actives raise or lower the signal
# Paired box protein Pax-6 (Homo sapiens), sequence (P26367 whole entry, looked up): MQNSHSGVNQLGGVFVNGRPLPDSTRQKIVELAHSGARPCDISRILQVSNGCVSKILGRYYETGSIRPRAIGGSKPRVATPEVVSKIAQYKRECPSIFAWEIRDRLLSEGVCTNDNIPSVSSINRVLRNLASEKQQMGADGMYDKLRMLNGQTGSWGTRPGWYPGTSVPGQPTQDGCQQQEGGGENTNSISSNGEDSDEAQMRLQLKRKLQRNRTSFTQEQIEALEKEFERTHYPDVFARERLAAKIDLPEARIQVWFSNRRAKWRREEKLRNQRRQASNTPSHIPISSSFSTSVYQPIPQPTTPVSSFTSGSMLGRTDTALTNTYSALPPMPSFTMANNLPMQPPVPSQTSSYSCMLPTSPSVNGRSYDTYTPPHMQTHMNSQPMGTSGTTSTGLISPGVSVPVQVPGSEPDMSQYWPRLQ
# Outline: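 DMSO-referenced bidirectional fits of reporter mRNA fluorescence; HepG2 with transient cis-promoter MRTUs, 24 h post-dose, RT-PCR plus capillary electrophoresis detection.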
# [12] = ATG_PXRE_CIS: Attagene CIS-FACTORIAL HepG2 Assay for human Pregnane X Receptor Element (PXRE) (AID 2282957); details: HepG2 Attagene CIS-FACTORIAL PXRE reporter, mRNA; actives raise or lower the signal
# Outline: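 Fluorescent capillary electrophoresis of amplified reporter cDNA gave the signal, collected 24 h after dosing HepG2 cells that held transfected cis-element reporter constructs.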
# [13] = ATG_Sox_CIS: Attagene CIS-FACTORIAL HepG2 Assay for human SRY-box transcription factor (SOX) (AID 2282960); details: HepG2 Attagene cis-factorial SOX reporter, mRNA; actives raise or lower the signal
# Outline: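 Endogenous factor activity in human liver HepG2 cells carrying transfected cis-regulated reporter units. RNA taken 24 h post-dose, reverse-transcribed, PCR-amplified and sized by capillary electrophoresis. Gain or loss of signal fitted relative to DMSO.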
# [14] = target: Transcription factor Sp1 (Homo sapiens) (UniProt P08047); experiment: ATG_Sp1_CIS: Attagene CIS-FACTORIAL HepG2 Assay for human Specificity Protein 1 (Sp1) (AID 2282961); details: HepG2 Sp1 cis-reporter transcription, actives raise or lower the signal
# Transcription factor Sp1 (Homo sapiens), sequence (P08047 whole entry, looked up): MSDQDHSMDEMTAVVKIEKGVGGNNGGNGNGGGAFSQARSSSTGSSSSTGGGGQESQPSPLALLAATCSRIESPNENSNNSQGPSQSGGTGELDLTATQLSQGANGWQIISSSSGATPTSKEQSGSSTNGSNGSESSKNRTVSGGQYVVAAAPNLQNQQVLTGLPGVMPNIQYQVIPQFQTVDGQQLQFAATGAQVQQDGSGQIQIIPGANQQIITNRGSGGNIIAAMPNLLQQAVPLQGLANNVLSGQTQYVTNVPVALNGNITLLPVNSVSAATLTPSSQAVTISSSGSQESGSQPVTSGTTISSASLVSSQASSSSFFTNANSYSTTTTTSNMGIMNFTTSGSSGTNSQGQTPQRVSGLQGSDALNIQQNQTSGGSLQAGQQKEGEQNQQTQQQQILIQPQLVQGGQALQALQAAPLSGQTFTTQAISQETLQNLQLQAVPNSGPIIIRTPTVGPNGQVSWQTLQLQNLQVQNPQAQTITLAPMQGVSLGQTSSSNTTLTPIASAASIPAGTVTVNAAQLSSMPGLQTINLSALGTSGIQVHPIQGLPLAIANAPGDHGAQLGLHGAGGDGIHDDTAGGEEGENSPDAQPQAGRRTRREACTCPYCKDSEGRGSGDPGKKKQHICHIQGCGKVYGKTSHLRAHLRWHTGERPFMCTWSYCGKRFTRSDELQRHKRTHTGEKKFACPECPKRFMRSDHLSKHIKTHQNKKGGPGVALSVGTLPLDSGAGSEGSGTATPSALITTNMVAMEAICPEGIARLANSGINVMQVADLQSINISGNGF
# Outline: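 Transient MRTU-transfected HepG2, 24 h compound exposure. Total RNA → oligo(dT) RT → PCR of reporter → 6-FAM primer extension → HpaI digest → CE. Endpoint fitted both directions vs DMSO.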
# [15] = ATG_SREBP_CIS: Attagene CIS-FACTORIAL HepG2 Assay for human Sterol Regulatory Element Binding (SREBP) (AID 2282962); details: HepG2 Attagene cis-factorial SREBP reporter, mRNA; actives raise or lower the signal
# Outline: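 In this cis-format assay, HepG2 liver cells express reporters controlled by promoter elements responsive to native transcription factors. Exposure lasts 24 h; reporter mRNA fluorescence from capillary electrophoresis gives the signal, fitted bidirectionally against DMSO.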
# [16] = target: Signal transducer and activator of transcription 3 (Homo sapiens) (UniProt P40763); experiment: ATG_STAT3_CIS: Attagene CIS-FACTORIAL HepG2 Assay for human Signal Transducer and Activator of Transcription 3 (STAT3) (AID 2282963); details: HepG2, Attagene cis-factorial STAT3 reporter transcription; actives raise or lower the signal
# Signal transducer and activator of transcription 3 (Homo sapiens), sequence (P40763 whole entry, looked up, the tested form may be a part): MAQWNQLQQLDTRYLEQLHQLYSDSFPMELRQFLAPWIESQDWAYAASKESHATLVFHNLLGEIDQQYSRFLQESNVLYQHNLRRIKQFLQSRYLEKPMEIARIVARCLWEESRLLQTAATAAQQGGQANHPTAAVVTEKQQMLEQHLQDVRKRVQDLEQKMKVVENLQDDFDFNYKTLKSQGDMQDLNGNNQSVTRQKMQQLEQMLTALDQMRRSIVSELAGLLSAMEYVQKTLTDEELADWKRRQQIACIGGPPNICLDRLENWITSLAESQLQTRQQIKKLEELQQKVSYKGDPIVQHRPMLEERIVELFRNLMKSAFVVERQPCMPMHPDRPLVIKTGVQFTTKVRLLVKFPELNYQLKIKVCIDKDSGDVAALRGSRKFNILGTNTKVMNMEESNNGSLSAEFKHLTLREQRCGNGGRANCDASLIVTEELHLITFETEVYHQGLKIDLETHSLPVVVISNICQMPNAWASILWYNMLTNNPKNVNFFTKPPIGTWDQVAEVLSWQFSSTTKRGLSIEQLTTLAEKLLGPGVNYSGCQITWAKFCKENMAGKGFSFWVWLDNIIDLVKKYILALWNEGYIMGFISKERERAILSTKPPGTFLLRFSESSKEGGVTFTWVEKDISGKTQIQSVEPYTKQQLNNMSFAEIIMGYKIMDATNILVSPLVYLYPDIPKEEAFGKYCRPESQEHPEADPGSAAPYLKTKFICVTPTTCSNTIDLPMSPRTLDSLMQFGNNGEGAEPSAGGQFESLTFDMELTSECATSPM
# Outline: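 Readout: fluorescent reporter mRNA fragments resolved by capillary electrophoresis. Setup: HepG2 transfected with MRTUs reporting endogenous transcription-factor activity, dosed 24 h. Gain or loss of signal fitted bidirectionally against DMSO control.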
# [17] = ATG_TA_CIS: Attagene CIS-FACTORIAL HepG2 Assay for human TA Basal Promoter (AID 2282964); details: HepG2 Attagene CIS-factorial TA basal promoter reporter; actives raise or lower the signal
# Outline: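 Steps: transfect HepG2 with MRTUs; dose 24 h; isolate RNA, DNase-treat, reverse-transcribe; PCR and FAM-label reporter cDNA; digest with HpaI 2h at 37 C; run capillary electrophoresis. Activity fitted both directions against DMSO.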
# [18] = ATG_PPRE_CIS: Attagene CIS-FACTORIAL HepG2 Assay for human Peroxisome Proliferator-activated Response Element (PPRE) (AID 2282958); details: HepG2 PPRE cis-element reporter, Attagene transcription factor profiling; actives raise or lower the signal
# Outline: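 HepG2, transient MRTU transfection (cis promoter elements, endogenous TFs). 24 h dosing. RNA → oligo(dT) RT → PCR → 6-FAM primer extension → HpaI digest → CE. Bidirectional fit vs DMSO.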
# [19] = ATG_RORE_CIS: Attagene CIS-FACTORIAL HepG2 Assay for human RAR-related Orphan Receptor Element (RORE) (AID 2282959); details: HepG2 Attagene cis-factorial RORE reporter, mRNA; actives raise or lower the signal
# Outline: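 Transient MRTU transfection of human HepG2 liver cells (FuGene 6); 24 h compound exposure; TriZol RNA, oligo(dT) RT, PCR, FAM labeling, HpaI cut, CE fragment analysis. DMSO = negative control/baseline.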
SMILES,outcome [1],outcome [2],outcome [3],outcome [4],outcome [5],outcome [6],outcome [7],outcome [8],outcome [9],outcome [10],outcome [11],outcome [12],outcome [13],outcome [14],outcome [15],outcome [16],outcome [17],outcome [18],outcome [19],AC50 [12]
O=S(=O)(O)c1cc(S(=O)(=O)O)c2c(N=Nc3ccccc3)c(O)ccc2c1,inactive,inactive,inactive,inactive,inactive,inactive,inactive,inactive,inactive,inactive,inactive,inactive,inactive,inactive,inactive,inactive,inactive,,,
O=C(O)CS,inactive,inactive,inactive,inactive,inactive,inactive,inactive,inactive,inactive,,inactive,inactive,inactive,inactive,inactive,inactive,inactive,inactive,inactive,
CC1=CC(C)C(C=O)C(C)C1 (centres undefined) (tested in a mixture with another compound),inactive,inactive,inactive,inactive,inactive,inactive,inactive,inactive,inactive,inactive,inactive,,inactive,inactive,inactive,,inactive,,inactive,15.9 µM (active)
CC/C=C\CCOC(=O)C(C)C,inactive,inactive,inactive,inactive,inactive,inactive,inactive,inactive,inactive,,inactive,inactive,inactive,inactive,inactive,inactive,inactive,inactive,,
